Screening data: PubChem, several laboratories
Sampled rows, rich in hits. Any-hit rate of the full collection: about 9.6%.
DAT uptake mod: human DAT dopamine uptake with cocaine, either direction. Q01959. B-score at 10 µM. 110,000 tested, 1.3% active. LLC-PK1 hDAT cells, [14C]-dopamine uptake with cocaine IC80; actives deviate in either direction. AID 449768;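 active means Z score or B-score, a plate-position-corrected score, falls beyond the plate's 99.7% confidence bounds, in either direction; inactive means both scores lie inside the 99.7% bounds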;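 further: scored against the spread of the other compound wells on the same plate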
Target sequence (Q01959 whole entry, looked up): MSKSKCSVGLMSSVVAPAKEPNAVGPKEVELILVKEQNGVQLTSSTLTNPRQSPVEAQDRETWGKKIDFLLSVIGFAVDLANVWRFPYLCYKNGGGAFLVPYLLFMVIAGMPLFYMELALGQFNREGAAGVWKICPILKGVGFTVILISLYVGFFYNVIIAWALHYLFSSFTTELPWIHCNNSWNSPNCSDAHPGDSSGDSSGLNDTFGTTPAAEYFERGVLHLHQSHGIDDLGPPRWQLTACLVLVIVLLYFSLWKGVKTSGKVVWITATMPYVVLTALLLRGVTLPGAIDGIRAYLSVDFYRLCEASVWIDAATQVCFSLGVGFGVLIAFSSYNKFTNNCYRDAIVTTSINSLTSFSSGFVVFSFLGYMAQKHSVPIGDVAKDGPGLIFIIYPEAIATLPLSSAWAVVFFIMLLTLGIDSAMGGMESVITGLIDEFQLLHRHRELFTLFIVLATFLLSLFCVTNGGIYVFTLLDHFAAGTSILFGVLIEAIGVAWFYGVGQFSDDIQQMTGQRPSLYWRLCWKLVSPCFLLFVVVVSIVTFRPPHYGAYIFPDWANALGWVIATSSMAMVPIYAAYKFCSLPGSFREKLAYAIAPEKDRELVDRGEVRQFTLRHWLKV
PostGolgi yeast: growth inhibition of a yeast mutant, post-Golgi transport screen; inhibition, % at 10 µM; AID 739; post-Golgi transport phenotypic cell assay; 98,000 tested, 0.9% active;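 further: yeast cells grown in 1536-well plates; yeast grown about 18 h at 30C before absorbance read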
PLAP activator: human PLAP activation. activation fold at 20 µM. purified PLAP enzyme, luminescent substrate read-out; stronger effect = higher value. 96,000 tested, 1.2% active; in the data active means activation fold above about 2
PostGolgi ctrl: growth of the yeast control strain, post-Golgi counter-screen | efflux-deficient yeast background strain, growth absorbance A615, 16 h | inhibition, % at 10 µM | 98,000 tested, 5% active
Cav32 inh: inhibitors of human Cav3.2 T-type calcium channel | O95180 | Cav3.2-expressing cells, Fluo-4 calcium fluorescence FDSS; stronger effect = lower value | B-score at 10 µM | 100,000 tested, 4% active | AID 449739;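 active means single-dose well whose peak fluorescence ratio is a statistical outlier from its plate by either plate-standardised score or position-corrected B-score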
Active calls of the source: *; . = no result shown. Unless noted, no stated cut-off is given here; in the data, active means inhibition above about 30%; inactive means the rest.

SMILES	DAT uptake mod	PostGolgi yeast	PLAP activator	PostGolgi ctrl	Cav32 inh
COc1ccc(/C=N/NC(=O)CO/N=C(\C)c2cccs2)cc1	0.12	4	1	7	-0.46
COc1cc(O)c(C(CC(=O)N2CCCCC2)c2ccc(N(C)C)cc2)c(OC)c1 (stereo not given)	0.21	.	.	.	0.82
Cc1ccccc1NC(=S)NCCC(c1ccccc1)c1ccccc1	1.6	-15	1	6	-4.4*
Cc1cccc(C)c1OCC(=O)Nc1cccc(NC(=O)c2ccco2)c1	-0.034	7	.	23	-4.8*
CCN(CC(=O)NC(=O)NC1CCCCC1)Cc1nc2ccccc2c(=O)[nH]1	0.46	-5	.	2	-0.2
C/C(=N\OC(=O)NC1CCCCC1)c1sc(-c2ccccc2)nc1C	1.7	-2	1	34*	-0.15
Cc1n[nH]c(=S)n1/N=C/c1ccc(OCc2ccc(Cl)cc2)cc1	0.85	-18	1	3	0.33
COc1ccc(S(=O)(=O)Nc2ccc(F)cc2)cc1N(C)S(=O)(=O)c1ccc(Cl)cc1	-0.071	2	1.3	2	-5*
O=c1nc(NC2CCCC2)ccn1Cc1cccc(Br)c1	0.98	-6	0.9	50*	-1.2
COc1ccc2c(c1)S/C(=C\C(=O)c1ccncc1)N2C	0.88	51*	1.2	86*	-0.12
Cc1cccc(OCC(=O)Nc2ccc(N3CCN(C(=O)c4ccco4)CC3)cc2)c1	-0.022	-3	1.1	12	0.25
Cc1onc(-c2ccccc2)c1C(=O)Nc1cccc(OC(C)C)c1	0.046	1	0.8	33*	-0.99
Cc1c(C(=O)NCC2COc3ccccc3O2)oc2ccc(S(=O)(=O)N3CCOCC3)cc12 (stereo not given)	2	-11	1.5	2	.
COc1cc(NC(=O)CCCC(=O)OCC(F)(F)C(F)F)nc(OC)n1	-0.75	-1	1.2	10	0.72
O=C(NCC(=O)N(CC1CCCO1)C(C(=O)NC1CCCC1)c1cccnc1)c1ccco1 (stereo not given)	-0.34	21	0.9	5	-0.57
O=C(Nc1c(Cl)cc(Cl)cc1-c1nc2ccccc2s1)c1ccc(Br)o1	-0.58	11	1.2	29	-2.8
CC(C)CCn1c(SCCc2ccccc2)nc2c1c(=O)[nH]c(=O)n2C	-0.1	-7	0.9	35*	.
CC(=O)N(C)C1=C(O)c2ccccc2C(=O)C1=O	-1.5	-2	1	-7	-0.97
CCCCCC(=O)N/N=C(\C)c1ccccn1	0.23	-9	2.4*	8	0.96
COC(=O)C1=C(C)NC2=C(C(=O)CCC2)C1c1cn(Cc2ccc(Cl)cc2Cl)nc1-c1ccccc1 (stereo not given)	1.3	5	1.4	-3	-7.3*
CCC(C)(C)n1nnnc1C(c1ccc2ncccc2c1)N1CCN(Cc2ccc3c(c2)OCO3)CC1 (stereo not given)	1.6	0	2.1*	3	-0.42
O=C(c1n[nH]c(=O)c2ccccc12)N1CCN(c2ccccc2)CC1	-2.1	7	1	0	1.5
CCOC(=O)c1c(-c2ccc(OC)cc2)csc1NC(=O)CNCc1ccco1	0.02	1	1.5	85*	-1.5
Cc1ccccc1OCc1nc2ccccc2c(=O)n1NC(=O)c1ccco1	0.4	-5	.	8	0.74
O=C(Nc1cccc(NC(=O)c2ccccc2[N+](=O)[O-])n1)c1ccccc1[N+](=O)[O-]	-0.045	10	0.9	0	0.71
SMILES	DAT uptake mod	PostGolgi yeast	PLAP activator	PostGolgi ctrl	Cav32 inh
Cc1nc(N2CCN(S(=O)(=O)c3cccc4nonc34)CC2)c2c3c(sc2n1)CCCC3	2.1	25	1.6	59*	-0.64
O=C(NCC(c1cccnc1)N1CCN(c2ccccc2)CC1)OCc1ccccc1 (stereo not given)	-0.13	.	.	.	-0.63
COc1cc(S(=O)(=O)NC2CCCCC2C)ccc1Cl (stereo not given)	0.29	-3	0.8	49*	-3
C/C(=N\S(=O)(=O)c1ccc(C)cc1)N1CCN(S(=O)(=O)c2ccccc2)C1	.	2	1.2	31*	.
Cc1ccc(S(=O)(=O)/C(C#N)=C/c2c[nH]c3ccccc23)cc1	-0.78	0	1	68*	0.26
O=c1cc(Nc2ccc3c(c2)OCCO3)[nH]c(=O)n1Cc1ccc(F)cc1	-0.16	.	.	.	-3.9*
CN(Cc1ccccc1)C(=O)CCSc1nc(-c2ccc3c(c2)OCO3)cc(C(F)(F)F)n1	0.78	.	.	.	-6.8*
CN(C)c1nc(N)nc(CSc2nc3cc(Cl)ccc3o2)n1	0.35	-7	1.1	6	-1
CC(C)(C)[C@@H]1C=C(C(=O)N2CCN(Cc3ccc4c(c3)OCO4)CC2)O[C@H](OCc2ccc(CO)cc2)C1	0.52	.	.	.	-0.75
